In PubChem BioAssay AID1345085 (National Center for Advancing Translational Sciences (NCATS), 2018) one finds Potency and activity change, negative = viability loss data, which are given here for 33 compounds.

Inconclusive results are not listed. Where a call stands in place of a potency, no number is given. A number with no mark means an inactive call. Calls of active or inactive are those of the source. The call rests on the fitted dose curve; in most records, active means well fitted cell-killing curve with a large enough effect; inconclusive means small, poorly fitted or top-dose-only effect, or effect the other way; inactive means no such curve, though single readings can be large or run the other way.
Potency means the concentration at half of the fitted maximal effect.

For the test, the system named is C33A. As to the kind of experiment: Confirmatory qHTS for gynecologic anti-cancer compounds from libraries of approved drugs and bioactive compounds. Further: nearly all actives have a fitted effect of over 55% in size. The following applies: gynecologic cancer cell panel viability, ATPlite luminescence, 48 h; series mostly up to 57.6 µM. The method, boiled down: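 ATPlite luminescence read-out of cell viability; IC50 from 11-point 1:3 titrations, 57.5 uM to 0.977 nM, 48 h compound exposure at 37 C, 5% CO2. Cells seeded at 1,000/well 16 h before dosing.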
In general terms: In qHTS, concentration-response curves come from the screen itself.
Turning to `CCCC(Nc1nc(-c2ccc(NC(=O)NCC)c(OC)c2)ncc1C)c1cccnc1` (stereo not drawn), the Potency is 0.153 µM (active).

Turning to `COc1cc(C(=O)N2CCC(N3CCN(C)CC3)CC2)ccc1Nc1ncc2c(n1)N(C)c1ccccc1C(=O)N2C`, the Potency result is “inactive”.

As for `Cc1cnc(CNC(=O)c2c(=O)c3ccc(N4CCCN(C)CC4)nc3n3c2sc2ccccc23)cn1`, the activity change, negative = viability loss is -18.8% [at 10.7 µM].

For `CC(Oc1ccc2[nH]nc(/C=C/c3cnn(CCO)c3)c2c1)c1c(Cl)cncc1Cl` (stereo not drawn), the Potency result was “inactive”.

For the compound `CC(=O)NCC(=O)N1C2CCC1c1cc(Nc3ncc(C(F)(F)F)c(NC4CCC4)n3)ccc12` (stereo not drawn), the Potency result is “inactive”.

For `NC(=O)c1ccc2nc(-c3ccc(Oc4ccc(Cl)cc4)cc3)[nH]c2c1`, the Potency entry is “inactive”.

Consider `CC[C@@]1(O)C(=O)OCc2c1cc1n(c2=O)Cc2cc3cc(O)ccc3nc2-1`, for which the Potency is 0.306 µM (active).

As to `Cc1nc(N)nc(N)c1-c1ccc(Cl)c(Cl)c1`, the Potency is 0.172 µM (active).

Take `CN(C)C1CCN(C(=O)c2ccc(NC(=O)Nc3nc(N4CCOCC4)nc(N4CCOCC4)n3)cc2)CC1`: the Potency was 0.172 µM (active).

Regarding `CCOc1cc2ncc(C#N)c(Nc3ccc(F)c(Cl)c3)c2cc1NC(=O)/C=C/CN(C)C`, the Potency was 8.63 µM (active).

As for `N#CC1(c2cccc(C(=O)Nc3cc(Oc4ccc5nc(NC(=O)C6CC6)sc5n4)ccc3F)c2Cl)CC1`, the Potency result is “inactive”.

For `C[C@]12CCC(=O)C=C1[C@@H]1C[C@@H]1[C@H]1[C@@H]3[C@@H]4C[C@@H]4[C@@]4(CCC(=O)O4)[C@@]3(C)CC[C@@H]12`, the Potency result was “inactive”.

Consider `CCN(CC)CCNC(=O)c1c(C)[nH]c(/C=C2\C(=O)Nc3ccc(F)cc32)c1C`, for which the Potency is 22.4 µM (active).

On to `CC(=O)c1cnc2ccc(-c3cc(Cl)c(O)c(Cl)c3)nc2c1NC1CCC(CN(C)C)CC1` (stereo not drawn), for which the Potency was 1.4 µM (active).

As for `CCN(CC)CCOc1ccc(/C(=C(\Cl)c2ccccc2)c2ccccc2)cc1`, the Potency is 79.4 µM (active).

`Cc1cc(Nc2nc(N[C@@H](C)c3ncc(F)cn3)ncc2Cl)n[nH]1`: the Potency result is “inactive”.

Take `COc1ccc2cc3[n+](cc2c1OC)CCc1cc2c(cc1-3)OCO2`: the Potency entry is “inactive”.

With `CN(c1nccc(=O)[nH]1)C1CCN(c2nc3ccccc3n2Cc2ccc(F)cc2)CC1`, the Potency result is “inactive”.

Take `O=C(CCCCCCC(=O)Nc1ccccc1)NO`: the Potency is 3.43 µM (active).

Regarding `CCN[C@H]1C[C@H](C)S(=O)(=O)c2sc(S(N)(=O)=O)cc21`, the Potency result is “inactive”.

Consider `CCCCN(CCCC)C(=O)CN1C[C@H](c2ccc3c(c2)OCO3)[C@@H](C(=O)O)[C@@H]1c1ccc(OC)cc1`, for which the Potency entry is “inactive”.

As to `COc1cc(-c2nn(C3CCC(N4CCN(C(C)=O)CC4)CC3)c3ncnc(N)c23)ccc1NC(=O)c1cc2ccccc2n1C` (stereo not drawn), the Potency result was “inactive”.

Turning to `COc1cc2c(Oc3ccc(-c4cnc(Nc5ccc(F)cc5)n(C)c4=O)cc3F)ccnc2cc1OCCCN1CCOCC1`, the Potency result was “inactive”.

In the case of `Cc1ccc(C(=O)Nc2ccc(Oc3cc4cnn(C)c4cc3-c3cn[nH]c3)c(F)c2)c(=O)n1-c1ccc(F)cc1`, the Potency entry was “inactive”.

For the compound `CC[C@H](Nc1ncnc2nc[nH]c12)c1nc2cccc(F)c2c(=O)n1-c1ccccc1`, the activity change, negative = viability loss was -0.528% [at 10.7 µM].

On to `C[C@@H](Oc1cc(-c2cnn(C3CCNCC3)c2)cnc1N)c1c(Cl)ccc(F)c1Cl`, for which the Potency was 24.3 µM (active).

As for `CCCCc1nc2cc(/C=C/C(=O)NO)ccc2n1CCN(CC)CC`, the Potency is 1.53 µM (active).

Consider `COc1cc2c(cc1-c1c(C)noc1C)ncc1[nH]c(=O)n(C(C)c3ccccn3)c12` (stereo not drawn), for which the Potency result was “inactive”.

Consider `C=CC(=O)Nc1cccc(Oc2nc(Nc3ccc(N4CCN(C)CC4)cc3)ncc2Cl)c1`, for which the Potency was 24.3 µM (active).

For `COc1ccc2c(c1OC)C(=O)O[C@@H]2[C@H]1c2c(cc3c(c2OC)OCO3)CCN1C`, the Potency result is “inactive”.

With `O=C1c2c(O)ccc(O)c2C(=O)c2c(NCCNCCO)ccc(NCCNCCO)c21`, the Potency is 0.306 µM (active).

Take `Cc1cc(CN2CCN(c3c(Br)cnc4nc(-c5ccc(N6CCN(C)CC6)cc5)[nH]c34)CC2)no1`: the Potency is 24.3 µM (active).

As for `CN1C2CCC1CC(OC(=O)[C@H](CO)c1ccccc1)C2` (stereo partly drawn), the Potency result is “inactive”.
